PubChem BioAssay (EPA / NIEHS)
A structure can be active in one record and inactive in another. Activity calls are given as the source filed them. Rule for the calls: active = hit-call score of the fitted dose curve at least 0.9, where 1 is the maximum; inactive = score below 0.9.

assay: APR_HepG2_MitoticArrest_72hr: Apredica 72-hour HepG2 Assay for Mitotic Arrest (AID 2282918); details: high-content imaging, actives raise or lower the signal
Description: APR_HepG2_72hr is a cell-based, multiplexed-readout assay that uses HepG2, a human liver cell line, with measurements taken at 72 hours after chemical dosing in a 384-well plate.APR_HepG2_MitoticArrest_72hr is one of 10 assay component(s) measured or calculated from the APR_HepG2_72hr assay. It is designed to make measurements of cell phenotype, a form of morphology reporter, as detected with fluorescence intensity signals by HCS Fluorescent Imaging technology.Data from the assay component APR_HepG2_MitoticArrest_72hr was analyzed into 1 assay endpoint. This assay endpoint, APR_HepG2_MitoticArrest_72hr, was analyzed with bidirectional fitting relative to DMSO as the negative control and baseline of activity. Using a type of morphology reporter, measures of protein for gain or loss-of-signal activity can be used to understand the signaling at the pathway-level as they relate to the gene . Furthermore, this assay endpoint can be referred to as a primary readout, because this assay has produced multiple assay endpoints where this one serves a signaling function. To generalize the intended target to other relatable targets, this assay endpoint is annotated to the cell cycle intended target family, where the subfamily is arrest.
Cells were treated with dimethyl sulfoxide (DMSO) as a solvent control at a final concentration of 0.5% v/v or with compounds in DMSO with a resulting final DMSO concentration of 0.5% v/v. Compound treatment was done at concentrations of 0.39, 0.78, 1.56, 3.12, 6.24, 12.5, 25, 50, 100, and 200 uM in duplicate on each plate. Cells were treated with compounds for 1, 24, or 72 hr. Carbonyl […] m-chloro-phenylhydrazone (CCCP) and taxol were used as positive controls for mitochondrial function and cytoskeletal stability, respectively; DMSO served as the negative control for this experiment. Cells were fixed by the direct addition of 50 uL formaldehyde in Hank's Balanced Salt Solution (HBSS) to a final concentration of 3.7%. After incubation in the fixation medium for 30 min at room temperature (293-298 K), cells were rinsed twice with HBSS and treated with cell permeabilization buffer (16 uL of 0.5% Triton X-100) for 10 min at room temperature (293-298 K) before labeling. For mitochondrial membrane potential and mitochondrial measurements, pre-fixed cells were incubated with 50 uL of MitoTracker Red CMXRos (Invitrogen) at a concentration of 250 nM for 30 min before fixation. In the remaining cases, post-fixed cells were labeled by incubation with a multiplexed mixture of primary antibodies in HBSS for 60 min at room temperature (293-298 K) to detect immunoreactivity of c-Jun (1:500), phospho-histone H3 (1:100), phospho-histone H2A.x (1:200), p53 (1:400), alpha-tubulin (1:200) and Hoechst 33342 (2 ug/mL). Cells were labeled for multiplexed imaging on two separate plates: a) Hoechst 33342, MitoTracker Red, phospho-histone H3, and alpha-tubulin, and b) Hoechst 33342, phospho-histone H2A.x, and c-Jun. A final rinse with HBSS (50 uL) was performed before analysis. The primary and secondary antibodies for the proteins were phospho-histone H3 (rabbit anti-phospho-histone H3 and FITC-donkey anti-rabbit IgG), phospho-histone H2A.x (mouse anti-phospho-histone H2A.x and FITC-donkey anti-mouse IgG), c-Jun (rabbit anti-phospho-c-Jun and Cy3-donkey anti-rabbit IgG), p53 (sheep anti-p53 and Cy5-donkey anti-sheep IgG), alpha-tubulin (mouse anti-alpha-tubulin and Cy5-donkey anti-mouse IgG). These antibodies are available as the CellCiphr HepG2 assay kit (Millipore).Digital images of each well were captured using a Cellomics ArrayScan VTI (Thermo Scientific Cellomics) (0.8 NA objective, 0.63x optical coupler, and XF-93 filter set) at 20x magnification. The images were acquired using the autofocus feature of the ArrayScan instrument, which entails the following steps. First, the camera focuses on channel 1 (Hoechst 33342), where nuclei are identified. Second, a Z offset of 1 um is used for capturing mitochondria (MitoTracker Red). […]

Row | SMILES | AC50 | outcome
1 | NC(=O)O | 4.17 µM (active) | –
2 | CC(C)(C)CC(C)(C)c1ccc(O)cc1 | – | inactive
3 | O=C1C2(Cl)C3(Cl)C4(Cl)C(Cl)(Cl)C5(Cl)C3(Cl)C1(Cl)C5(Cl)C24Cl (stereo not given) | – | inactive
4 | O=C(O)C(F)(F)C(F)(F)C(F)(F)C(F)(F)C(F)(F)C(F)(F)F | 8.69 µM (active) | –
5 | O=C(O)C(Cl)(Cl)Cl | 114 µM (active) | inactive
6 | Oc1cccc2cccnc12 | 5.23 µM (active) | –
7 | C[C@@H]1C[C@@H]([C@H](O)CC2CC(=O)NC(=O)C2)C(=O)[C@@H](C)C1 | 0.564 µM (active) | –
8 | O=c1[nH]c(=O)[nH]c(=O)[nH]1 | – | inactive
9 | C[C@]12CCC(=O)C[C@@H]1CC[C@@H]1[C@@H]2CC[C@]2(C)[C@@H](O)CC[C@@H]12 | – | inactive
10 | COc1cc(-c2ccc(N)c(OC)c2)ccc1N | 24.8 µM (active) | inactive
11 | ClCC(Cl)CCl | – | inactive
12 | CC(C)(OO)c1ccccc1 | 59.4 µM (active) | –
13 | C=C(C)C(=O)[O][Sn]([CH2]CCC)([CH2]CCC)[CH2]CCC | 0.0391 µM (active) | –
14 | CC(=O)[O][Hg][c]1ccccc1 | 1.83 µM (active) | –
15 | CCCCCCCCc1ccc(O)cc1 | 98 µM (active) | –
16 | CC12CC1(C)C(=O)N(c1cc(Cl)cc(Cl)c1)C2=O (stereo not given) | – | inactive
17 | O=C(O)C(F)(F)C(F)(F)C(F)(F)C(F)(F)C(F)(F)C(F)(F)C(F)(F)C(F)(F)C(F)(F)C(F)(F)F | 66.5 µM (active) | –
18 | Cc1ccccc1N | – | inactive
19 | C=CC(=O)OCCCCCC(C)C | – | inactive
20 | Cn1sc(Cl)cc1=O | 97.3 µM (active) | –
21 | CCC(=O)C(CC(C)N(C)C)(c1ccccc1)c1ccccc1 (stereo not given) | 75.6 µM (active) | –
22 | CCC(C)(C)c1ccc(O)c(C(C)(C)CC)c1 | 59.4 µM (active) | –
23 | CN(C)N=O | – | inactive
24 | CCN1CCC2(CC1)COc1cc3c(cc12)N(C(=O)c1ccc(-c2ccc(-c4nnc(C)o4)cc2C)cc1)CC3 | 6.34 µM (active) | –
25 | ClC1(Cl)C2(Cl)C3(Cl)C4(Cl)C(Cl)(Cl)C5(Cl)C3(Cl)C1(Cl)C5(Cl)C24Cl (stereo not given) | – | inactive
26 | CC(C)(C)c1cc(O)ccc1O | – | inactive
27 | CC(C)(c1ccccc1)c1ccc(O)c(C(C)(C)c2ccccc2)c1 | 29.8 µM (active) | –
28 | O=C(Nc1ccc2[nH]ccc2c1)c1cc2cc(F)ccc2n1Cc1cccc(F)c1 | 22 µM (active) | –
